Results taken from PubChem BioAssay AID1986 (Sanford-Burnham Center for Chemical Genomics, 2009).
Out of some 290,000 compounds screened, about 890 (0.31%) were called active. No stated cut-off is given here; in the data, active means inhibition mostly above about 52% (no sharp cut-off); inactive means mostly below about 76%. What follows is part of a selection rich in actives, with near analogues and random picks from the rest.

Assay: cell-free HIV fusion peptide-binding blockers – biochemical, uHTS, fluorescence dequenching, primary screen (AID 1986)
Settings: 30 min, stronger effect = higher value
[1] = measured here: repeat confirmation average inhibition, at 18.6 µM

SMILES	inhibition (at 20 µM)	inhibition [1] [%]
O=C(O)CC/C(=C\c1cccc(NC(=O)c2ccccc2Cl)c1)c1nc2ccccc2s1	64.7% (inactive)	17.1
Cc1oc2cc([N+](=O)[O-])c(O)c([N+](=O)[O-])c2c1C(=O)c1ccc(Br)cc1	51% (active)	
Cc1sc2ncnc(SCc3ccc(C(=O)O)cc3)c2c1C	9.5% (inactive)	
N#Cc1cccc(NC(=O)CSc2ccccc2)c1	-0.6% (inactive)	
COc1ccccc1C(=O)Nc1ccc(C2=NNC(=O)CC2C)cc1 (configuration not stated)	1.5% (inactive)	
CCN(CC)C(=O)Cn1c(=O)n(C)c2ccccc21	-1.6% (inactive)	
O=C(N=c1ccn(-c2nc3ccccc3nc2NS(=O)(=O)c2ccc(Cl)cc2)cc1)c1ccccc1Cl	102% (active)	
COc1cc(C=C(c2nc3ccccc3s2)c2nc3ccccc3s2)cc(OC)c1O	26.6% (inactive)	
O=C1NC(=S)S/C1=C\c1cc2ccccc2nc1N1CCCCC1	63.6% (inactive)	28.2
NC(=O)c1nsc(C(=O)N(c2cccc(F)c2)C(C(=O)NC2CCCC2)c2ccc(O)cc2)c1N (configuration not stated)	-1.3% (inactive)	
COc1ccc(OC)c(/C=c2\sc3nc(-c4cccs4)nn3c2=O)c1	60.9% (active)	58
COc1ccc(OC)c(-c2c3cc(O)c(=O)cc-3oc3cc(O)c(O)cc23)c1	122% (active)	
Clc1ccc(Cn2cc(/C=N/n3cnnc3)c3ccccc32)c(Cl)c1	-3% (inactive)	
Cc1ccc(NC(=O)c2cc([N+](=O)[O-])ccc2NCc2cccnc2)cc1	-0.6% (inactive)	
CCN(CC)C(=O)c1ccc(/C=C/c2c[nH]c3ccccc23)[n+](C)c1	91.3% (active)	81.7
COc1ccc(-n2c(C)cc(/C=C3\SC(=S)N(Cc4ccco4)C3=O)c2C)cc1	38.3% (inactive)	
CC(C)CNC(=S)N(CCN(C)C)Cc1cc2cc3c(cc2[nH]c1=O)OCO3	-2.4% (inactive)	
Nc1ccc2nc(SCc3ccc([N+](=O)[O-])cc3)sc2c1	1.8% (inactive)	
Cn1cccc1/C=C1\SC(=S)N(NC(=O)c2ccccc2O)C1=O	66.2% (inactive)	25.2
O=C1NC(=S)S/C1=C/c1ccc(N2CCOCC2)o1	18.7% (inactive)	
CN1C(=O)S/C(=C/c2cccn2-c2cccc(C(=O)O)c2)C1=O	1.9% (inactive)	
COc1ccccc1NS(=O)(=O)c1ccc(NN=C2CCCCC2)c([N+](=O)[O-])c1	-1.4% (inactive)	
CCOC(=O)c1c(C)[nH]c(C(=O)N/N=C/c2ccc(Br)cc2)c1C	-1.7% (inactive)	
O=C(OCCN1C(=O)c2cccc3c(N4CCOCC4)ccc(c23)C1=O)c1ccc(Cl)cc1Cl	151% (inactive)	

SMILES	inhibition (at 20 µM)	inhibition [1] [%]
Cc1c(C(=O)OCC(=O)N(C)c2ccccc2)oc2ccccc12	1.2% (inactive)	
COc1ccc(NC(=O)/C(C#N)=C\C=C\c2ccco2)cc1	73.2% (inactive)	-0.6
CCS(=O)(=O)Nc1cccc(C2=NN(S(C)(=O)=O)C(c3cccs3)C2)c1 (configuration not stated)	0.5% (inactive)	
CCN(CC)Cc1c(O)ccc2c(=O)c(-c3ccccc3)coc12	-1.9% (inactive)	
Cc1ccccc1-c1cc(=O)c2c(O)cccc2o1	-1.7% (inactive)	
N#CC1=C(N)n2c(s/c(=C\c3cccs3)c2=O)=C(C#N)C1c1cccs1 (configuration not stated)	74.8% (active)	
Cc1ccc(NC(=O)c2ccccc2NS(=O)(=O)c2ccc(Cl)s2)cc1	56.3% (inactive)	29
CCn1nc([N+](=O)[O-])c(C(C#N)c2nc3ccccc3n2C)c(Cl)c1=O (configuration not stated)	9.2% (inactive)	
COc1cc(/C=C2\C(=O)ON=C2c2ccccc2)cc(Cl)c1O	45.2% (inactive)	
CCN(CC)c1ccc(/C=N/n2c(C)nc3ccccc3c2=O)cc1	-0.4% (inactive)	
CCc1cccc(NC(=O)CCS(=O)(=O)c2cc3c(cc2C)NC(=O)CO3)c1	0.8% (inactive)	
COC(=O)Nc1sc2c(c1C(N)=O)CCC(C)C2 (configuration not stated)	0.2% (inactive)	
Cc1cccc(Cn2c(=O)c3c(nc4n3CCN4Cc3ccco3)n(C)c2=O)c1	-3% (inactive)	
N#C/C(=C/c1ccc(N2CCCCC2)o1)C(=O)NCCc1c[nH]c2ccccc12	11.8% (inactive)	
OCC[n+]1ccc(/C=C/c2c[nH]c3ccccc23)cc1	53% (active)	
O=S(=O)(c1ccc(C2CCCCC2)cc1)N1CCCC1	-0.2% (inactive)	
COc1cc(/C=C2\N=C(c3ccccc3)OC2=O)ccc1OC(C)=O	1.1% (inactive)	
Oc1c(Br)cc(Br)cc1/C=N/n1c(-c2ccccc2)n[nH]c1=S	20.3% (inactive)	
N/C(CC(=O)NC1CCCCC1)=N\OCC(=O)Nc1ccc(Cl)c(Cl)c1	1.7% (inactive)	
O=C(NN=C1CCN(Cc2ccccc2)CC1)c1cc(Br)ccc1O	7.6% (inactive)	
Cc1ccc(N=Cc2sc(O)c3ccccc23)cc1	101% (active)	104
CCCn1nc([N+](=O)[O-])c(C(C#N)c2nc3ccccc3o2)c(Cl)c1=O (configuration not stated)	51.5% (active)	
Cc1cc(C)c(C(=O)Nc2ccc(S(=O)(=O)Nc3onc(C)c3C)cc2)c(C)c1	0.9% (inactive)	
O=C(Nc1ccc(Cl)cc1F)C1CCN(S(=O)(=O)c2cccnc2)CC1	-1.9% (inactive)	

SMILES	inhibition (at 20 µM)	inhibition [1] [%]
CC(C)(C)NC(=O)CSc1ccc(C(C)(C)C)cc1	-2.2% (inactive)	
O=C1C=C(N2CCCCCC2)C(=O)N1c1ccc(Cl)cc1	-1.8% (inactive)	
O=[N+]([O-])c1cc(Cl)cc(/C=N/Nc2nc3ccccc3s2)c1O	31.5% (inactive)	
Cc1ccc(Sc2ccc(/C=C3/C(=O)NN(c4ccccc4)C3=O)o2)cc1	9.4% (inactive)	
Cc1nc(Oc2cccc(Cl)c2)c2oc3ccccc3c2n1	-0.8% (inactive)	
Cn1nc(C(F)(F)F)cc1-c1ccc(/C=C(\C#N)C(=O)c2ccccc2)s1	92% (active)	179
COc1cc(C(=O)Nc2nc(-c3cc(C)ccc3C)c(C)s2)ccc1OCC(=O)Nc1ccc(F)cc1	-1% (inactive)	
Cc1ccc2[nH]cc(/C=C/c3cc[n+](C)cc3)c2c1	160% (inactive)	
COc1cc(/C=C2/SC(=O)NC2=O)ccc1Oc1ccc([N+](=O)[O-])cc1[N+](=O)[O-]	74.1% (inactive)	9.9
COC(=O)c1nnn(-c2ccccc2)c1N	-4.4% (inactive)	
O=C(N/N=C/c1cc2c(cc1Br)OCO2)c1cc2ccccc2o1	-0.4% (inactive)	
Cc1c(C(=O)O)c(=O)n(-c2ccccc2)n1-c1ccccc1	1.2% (inactive)	
CCC(=O)OCc1cc2cccc(C)c2[nH]c1=O	-1.9% (inactive)	
CCOc1ccc(C2C(C(=O)c3ccco3)=C(O)C(=O)N2Cc2cccnc2)cc1 (configuration not stated)	0.5% (inactive)	
N#Cc1c(N2CCCCC2)nc(N2CCCCC2)c2c1CCN(Cc1ccccc1)C2	8.7% (inactive)	
O=C(Nc1ccc(O)cc1C(=O)O)c1ccc2c(c1)C(=O)N(Cc1ccco1)C2=O	24.6% (inactive)	
Cc1onc(-c2c(Cl)cccc2Cl)c1C(=O)Nc1nccs1	-1% (inactive)	
Nc1nnc(SCc2ccc([N+](=O)[O-])cc2)s1	0.4% (inactive)	
Cc1cccc(NS(=O)(=O)c2ccc3c(c2)oc(=O)n3C)c1C	2.3% (inactive)	
CC(C(=O)N1CCN(C(=O)c2ccco2)CC1)n1sc2ccccc2c1=O (configuration not stated)	1.6% (inactive)	
COc1ccc(/C=C2\OC(=S)N(C)C2=O)cc1	-1.3% (inactive)	
N#CC1CC(c2ccc([N+](=O)[O-])cc2)=NN1c1ccc([N+](=O)[O-])cc1 (configuration not stated)	83.7% (active)	
N#C/C(=N\Nc1ccc(S(=O)(=O)N2CCCCCC2)cc1)C(N)=S	9.5% (inactive)	
CC(C)CNC(=O)c1cccc(NC(=O)CCc2ccccc2)c1	0.2% (inactive)	

SMILES	inhibition (at 20 µM)	inhibition [1] [%]
C=C1CN(CC(=O)OC)S(=O)(=O)c2ccccc21	0.8% (inactive)	
CN(C)c1ccc(/C=C2\SC(N3CCCCC3)=NC2=O)cc1	74.1% (active)	50.6
COc1cc(/C=C2/C(=N)N3C(=NC2=O)SN=C3S(=O)(=O)C(C)C)ccc1OS(=O)(=O)c1ccccc1	71.6% (active)	
O=C1C(=Cc2cccn2-c2ccc(O)cc2)C(=O)c2ccccc21	63.1% (active)	70.3
O=C(O)/C=C/c1cccc(NC(=O)Nc2ccc([N+](=O)[O-])cc2)c1	1.6% (inactive)	
CCNc1cc(=O)n(C)c(=O)n1C	0.1% (inactive)	
CCOC(=O)c1ccc(N=Nc2c(C)c(C#N)c(O)[nH]c2=O)cc1	4.3% (inactive)	
O=C(Oc1cccc(-n2cnnn2)c1)c1ccco1	12% (inactive)	
Cc1ccc(C)c(S(=O)(=O)NCCCn2ccnc2)c1	-0.3% (inactive)	
NS(=O)(=O)c1ccc(N=Nc2ccc(O)c3ncccc23)cc1	-1.1% (inactive)	
O=c1cc2oc3cc(O)c(O)cc3c(-c3ccccc3O)c-2cc1O	148% (inactive)	
CCO/C(C)=C1/SC(=S)NC1=O	-1% (inactive)	
COc1cc(/C=C2/C(=N)N3C(SC)=NSC3=NC2=O)ccc1OC(=O)c1ccco1	59.5% (inactive)	17.2
CCOC(=O)/C(=N\Nc1cccc(C(F)(F)F)c1)N1CCOCC1	-4.2% (inactive)	
O=C1c2cccc3c(N4CCCCC4)ccc(c23)C(=O)N1CCO	-0.2% (inactive)	
COc1ccc(C(=O)Nc2cccc(/C=C(\CCC(=O)O)c3nc4ccccc4s3)c2)cc1	59.2% (active)	
O=C(CC1SC(=O)N(Cc2ccccc2Cl)C1=O)Nc1nccs1 (configuration not stated)	-0.8% (inactive)	
Cc1ccc(N=Cc2c(O)n(-c3nccs3)c(=O)c3ccccc23)c(C)c1	75.3% (active)	103
Cc1cccc(N=C2NC(=O)S/C2=C\c2ccco2)c1	71.9% (active)	
NC(=O)CSc1nc(C23CC4CC(CC(C4)C2)C3)nc2ccccc12	-1.1% (inactive)	
Cc1ccccc1NC(=O)c1c(C)[nH]c(=S)c(C#N)c1-c1ccco1	66.5% (active)	
